Consider 15 compounds from PubChem BioAssay.

For experiment [1], the target named is 6-phosphogluconate dehydrogenase, decarboxylating (Homo sapiens) (UniProt P52209). The experiment can be described thus: inhibition of human phosphogluconate dehydrogenase – biochemical, recombinant enzyme, NADPH absorbance, primary screen (AID 1159550). The note with it: recombinant 6PGD, NADPH absorbance 341 nm; at 10 µM; stronger effect = higher value.
The nature of experiment [2]: EMT-state selective cytotoxicity in co-culture – imaging, PC-3E GFP, TEM4-18 mCherry, primary screen (AID 1345086;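 active = compounds killing one labelled cell type while sparing the other, by normalised counts and ratio limits, not self-fluorescent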;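 as to all read-outs here: cells exposed to compound for 72 h before imaging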;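 as to red/green cell ratio (normalised): normalised mesenchymal count divided by normalised epithelial count so high means epithelial killing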). The note with it: PC-3E GFP / TEM4-18 mCherry co-culture, imaging cell counts, at 1 µM; for red/green cell ratio (normalised): actives lie on both sides.
Experiment [3] is described as follows: P. berghei load reduction in hepatocytes – cell-based, HepG2, luciferase luminescence, HepG2 viability, primary screen (AID 624349; in the data active = parasite load remaining mostly below about 12%, no sharp cut-off; inactive = mostly above about 10%;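 also: 100% = mean of DMSO negative control wells on the same plate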). As to conditions: P. berghei liver stage in HepG2, luciferase luminescence, concentration not given here; parasite load remaining: stronger effect = lower value; viability: measured here: HepG2 viability without parasites.
Experiment [4] can be described thus: viability loss with induced miR-34 in A549 – imaging, A549 dox-inducible miR-34, nuclei and caspase counts, primary screen (AID 1347080;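 active = compounds whose cell count with miR-34 switched on is under 0.7 times the count with it off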). The note with it: A549 miR-34 inducible, Hoechst nuclei count, 48 h.
Experiment [5] in a line: galactose survival enhancers in mitochondrial complex I cybrids – cell-based, galactose medium, ATP luminescence, primary screen (AID 1645843;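 active = z-score of at least 1.8 in each of two replicates, scored against plate mean and spread of sample wells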;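 also: positive z means more ATP and so rescue of galactose-driven cybrid death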). As to conditions: complex I mutant cybrid cells, 72 h, stronger effect = higher value.
The target in experiment [6] is ATP-dependent translocase ABCB1 (Homo sapiens) (UniProt P08183). The experiment can be described thus: P-glycoprotein substrate transport blockade – cell-based (AID 377; in the data active = fluorescence slope change above about 50%). As to conditions: MDR1-expressing cells, fluorescent substrate accumulation slope; stronger effect = higher value; concentration not given here.
Chain of ATP-dependent translocase ABCB1 (Homo sapiens) (P08183 whole entry, looked up): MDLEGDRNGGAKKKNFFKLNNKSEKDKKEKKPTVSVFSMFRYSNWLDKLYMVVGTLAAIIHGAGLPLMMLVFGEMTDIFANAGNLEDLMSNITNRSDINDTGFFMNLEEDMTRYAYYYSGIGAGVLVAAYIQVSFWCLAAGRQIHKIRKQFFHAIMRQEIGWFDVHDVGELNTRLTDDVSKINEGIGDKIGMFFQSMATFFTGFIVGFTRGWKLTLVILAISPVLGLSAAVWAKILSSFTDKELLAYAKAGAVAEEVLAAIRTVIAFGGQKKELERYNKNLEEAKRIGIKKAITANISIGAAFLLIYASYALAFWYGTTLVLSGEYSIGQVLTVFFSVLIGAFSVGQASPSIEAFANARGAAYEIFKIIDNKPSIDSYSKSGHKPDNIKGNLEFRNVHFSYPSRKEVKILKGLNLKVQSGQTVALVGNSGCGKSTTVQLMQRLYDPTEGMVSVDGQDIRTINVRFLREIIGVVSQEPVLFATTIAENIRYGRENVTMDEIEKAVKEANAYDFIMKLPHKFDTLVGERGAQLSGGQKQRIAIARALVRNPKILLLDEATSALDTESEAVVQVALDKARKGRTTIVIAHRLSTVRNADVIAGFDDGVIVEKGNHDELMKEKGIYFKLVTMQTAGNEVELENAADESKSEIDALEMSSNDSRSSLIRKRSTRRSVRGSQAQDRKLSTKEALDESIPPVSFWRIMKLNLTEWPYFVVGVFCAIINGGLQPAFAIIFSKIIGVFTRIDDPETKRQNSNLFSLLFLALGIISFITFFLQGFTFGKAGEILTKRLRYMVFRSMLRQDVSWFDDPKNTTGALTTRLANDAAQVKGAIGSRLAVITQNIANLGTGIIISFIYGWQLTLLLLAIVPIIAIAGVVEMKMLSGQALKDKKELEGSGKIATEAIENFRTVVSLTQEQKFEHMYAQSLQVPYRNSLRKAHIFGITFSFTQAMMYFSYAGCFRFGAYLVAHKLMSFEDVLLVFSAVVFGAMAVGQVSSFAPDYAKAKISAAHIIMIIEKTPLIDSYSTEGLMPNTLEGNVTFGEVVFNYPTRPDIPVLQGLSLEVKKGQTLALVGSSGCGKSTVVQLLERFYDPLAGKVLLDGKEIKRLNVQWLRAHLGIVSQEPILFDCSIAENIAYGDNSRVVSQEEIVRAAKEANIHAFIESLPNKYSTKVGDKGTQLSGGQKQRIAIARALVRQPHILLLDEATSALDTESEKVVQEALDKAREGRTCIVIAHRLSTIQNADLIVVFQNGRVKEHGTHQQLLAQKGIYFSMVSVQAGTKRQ
Experiment [7] can be described thus: compounds altering viability of human ES cells (AID 493140; call rule not given here;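 also: cells exposed to compounds for four days before counting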). The note with it: human embryonic stem cell survival screen; stronger effect = higher value.
Experiment [8] relates to Aerobactin synthetase IucA (Klebsiella pneumoniae, hypervirulent). As to the kind of experiment: biochemical IucA inhibition screen of LOPAC library by absorbance (AID 1346212; call rule not given here;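 also: 100% = no compound wells and 0% = no enzyme wells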). The note with it: IucA enzyme assay, absorbance (OD) readout; stronger effect = lower value;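 tested at 8 µM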.
Experiment [9] is described as follows: MELAS cybrid and Rieske KO viability enhancers – cell-based, MELAS cybrids, Rieske KO mouse fibroblasts, CellTiter-Glo, primary screen (AID 1508586;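 active = mean z-score across replicates of 1.96 or higher in either the MELAS or the Rieske mutant cell line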;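 also: z relative to plate mean and SD of compound and empty wells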). The note with it: low glucose.
Experiment [10] has as its target NAD(+) hydrolase SARM1 (Homo sapiens) (UniProt Q6SZW1). The experiment can be described thus: blocking NAD cleavage by SARM1 SAM-TIR – cell lysate, NAD-Glo luminescence (AID 1508614;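 active = compound whose remaining NAD level is above about 45 nM, limit read from the data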;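 also: higher remaining NAD means stronger inhibition of SARM1 NADase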). As to conditions: SAM-TIR HEK293T lysate NADase, at 1 µM, stronger effect = higher value.
For experiment [11], the target named is Mitogen-activated protein kinase 7 (Homo sapiens) (UniProt Q13164). The experiment can be described thus: Gal4-ERK5 driven luciferase induction – cell-based, HTS, primary screen (AID 1508626;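 active = luciferase signal above three times the same-plate solvent-only control wells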;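 also: luciferase driven by Gal4-ERK5 fusion binding five Gal4 sites before minimal TATA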). As to conditions: HeLa Gal4-ERK5 transactivation, 18 h, at 5 µM, stronger effect = higher value.
Chain of Mitogen-activated protein kinase 7 (Homo sapiens) (Q13164 whole entry, looked up, the tested form may be a part): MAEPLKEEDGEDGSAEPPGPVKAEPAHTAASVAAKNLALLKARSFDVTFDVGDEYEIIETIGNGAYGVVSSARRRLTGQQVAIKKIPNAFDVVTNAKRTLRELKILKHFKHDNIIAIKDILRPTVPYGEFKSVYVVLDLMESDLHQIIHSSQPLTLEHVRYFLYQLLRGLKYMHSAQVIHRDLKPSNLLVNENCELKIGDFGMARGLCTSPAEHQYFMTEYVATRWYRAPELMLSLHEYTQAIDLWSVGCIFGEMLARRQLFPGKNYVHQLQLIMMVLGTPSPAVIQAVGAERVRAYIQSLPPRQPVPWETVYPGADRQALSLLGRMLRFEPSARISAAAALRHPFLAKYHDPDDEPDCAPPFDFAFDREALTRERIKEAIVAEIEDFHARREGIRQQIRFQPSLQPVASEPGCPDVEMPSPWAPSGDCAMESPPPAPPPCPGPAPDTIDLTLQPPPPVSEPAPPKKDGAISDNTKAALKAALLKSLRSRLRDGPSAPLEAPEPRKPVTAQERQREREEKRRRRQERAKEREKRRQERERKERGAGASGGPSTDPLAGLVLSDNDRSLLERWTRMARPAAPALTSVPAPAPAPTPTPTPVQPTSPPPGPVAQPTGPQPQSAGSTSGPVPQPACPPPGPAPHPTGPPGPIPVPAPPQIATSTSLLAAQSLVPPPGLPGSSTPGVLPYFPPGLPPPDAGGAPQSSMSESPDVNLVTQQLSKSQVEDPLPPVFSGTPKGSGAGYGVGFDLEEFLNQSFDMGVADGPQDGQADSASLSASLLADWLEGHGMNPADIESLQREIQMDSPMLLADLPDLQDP
A short description of experiment [12]: blockers of polyQ-driven CASP3 activation – cell-based (AID 1583). As to conditions: polyglutamine-induced caspase-3 activation, cell assay; stronger effect = higher value;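 tested at 10 µM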.
Experiment [13] is described as follows: yeast 75Q aggregation reduction – 75Q-TubU reporter (AID 1593). As to conditions: Yeast 75Q polyglutamine aggregation reporter.
Experiment [14] is described as follows: restoration of touch response, mutant HTT neurons – whole organism, C. elegans mechanosensory neurons, N-terminal huntingtin (AID 1599). The note with it: C. elegans polyQ-huntingtin mechanosensory neurons, stronger effect = higher value.
Experiment [15] in a line: blockers of cytochrome c efflux from mitochondria – biochemical, purified mitochondria (AID 1603).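 Also: mouse liver mitochondria challenged with calcium chloride; signal normalized to the plate average as 100%.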 As to conditions: stronger effect = lower value.
Experiment [16] can be described thus: polyglutamine aggregate formation blockers (AID 1604). As to conditions: polyglutamine-induced protein aggregation inhibition assay; stronger effect = higher value; tested at 2.5 µM.
Experiment [17] can be described thus: glutamate transport activators, MN-1 cells, MN-1 cell line (AID 1612).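 Also: tested at 1 µM final; 0% = mean of DMSO vehicle wells on each plate; positive means more glutamate uptake than control and negative means less.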 The note with it: MN-1 motor neuron cells, stronger effect = higher value.
Experiment [18] in a line: 75Q-TubH aggregate inhibition, S. cerevisiae, yeast (AID 1616). The note with it: S. cerevisiae 75Q-TubH polyglutamine aggregation suppression; stronger effect = higher value.
For experiment [19], the system named is Aerobactin synthetase IucA (Klebsiella pneumoniae hvKP1). The experiment can be described thus: IucA enzyme inhibition, primary screen, biochemical, Spectrum library (AID 1346200; call rule not given here;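 also: 100% = wells without compound and 0% = wells lacking enzyme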). As to conditions: malachite green pyrophosphate, A620, at 8 µM, stronger effect = lower value.
Where [20] appears, read: measured here: epithelial PC-3E GFP cell survival.
The mark [21] stands for this setting: measured here: mesenchymal TEM4-18 mCherry cell survival.
Setting [22] is: measured here: relative caspase fold change +Dox/-Dox.
The mark [23] stands for this setting: measured here: total cells with miR-34 induction, stronger effect = lower value.
The mark [24] stands for this setting: measured here: total cells without miR-34 induction.

Several values for one entry are separate records, joined by “and”; a condition that tells them apart may be missing. Equal values may be shown once. Inconclusive results are not listed. For some of these results: Potency and affinity values are given separately. Activity calls are given as the source filed them.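 The calls were made as follows, unless noted: active = at least 20% inhibition of 6-phosphogluconate dehydrogenase activity; inactive = the rest.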

Chain of 6-phosphogluconate dehydrogenase, decarboxylating (Homo sapiens) (P52209 whole entry, looked up): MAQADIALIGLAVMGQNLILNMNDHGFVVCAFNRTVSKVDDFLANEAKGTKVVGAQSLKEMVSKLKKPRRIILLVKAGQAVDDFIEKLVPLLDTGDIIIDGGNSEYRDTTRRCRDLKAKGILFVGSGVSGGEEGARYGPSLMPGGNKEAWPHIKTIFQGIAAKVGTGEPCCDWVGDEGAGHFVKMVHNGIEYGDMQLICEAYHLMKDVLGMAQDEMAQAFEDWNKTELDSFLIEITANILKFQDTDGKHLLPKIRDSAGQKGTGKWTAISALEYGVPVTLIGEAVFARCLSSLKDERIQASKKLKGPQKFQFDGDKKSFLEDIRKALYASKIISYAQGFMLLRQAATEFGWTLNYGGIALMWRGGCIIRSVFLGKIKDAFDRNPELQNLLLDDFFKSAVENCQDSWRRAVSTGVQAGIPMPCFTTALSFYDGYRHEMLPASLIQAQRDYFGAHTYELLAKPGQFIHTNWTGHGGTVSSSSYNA
Chain of NAD(+) hydrolase SARM1 (Homo sapiens) (Q6SZW1 whole entry, looked up, the tested form may be a part): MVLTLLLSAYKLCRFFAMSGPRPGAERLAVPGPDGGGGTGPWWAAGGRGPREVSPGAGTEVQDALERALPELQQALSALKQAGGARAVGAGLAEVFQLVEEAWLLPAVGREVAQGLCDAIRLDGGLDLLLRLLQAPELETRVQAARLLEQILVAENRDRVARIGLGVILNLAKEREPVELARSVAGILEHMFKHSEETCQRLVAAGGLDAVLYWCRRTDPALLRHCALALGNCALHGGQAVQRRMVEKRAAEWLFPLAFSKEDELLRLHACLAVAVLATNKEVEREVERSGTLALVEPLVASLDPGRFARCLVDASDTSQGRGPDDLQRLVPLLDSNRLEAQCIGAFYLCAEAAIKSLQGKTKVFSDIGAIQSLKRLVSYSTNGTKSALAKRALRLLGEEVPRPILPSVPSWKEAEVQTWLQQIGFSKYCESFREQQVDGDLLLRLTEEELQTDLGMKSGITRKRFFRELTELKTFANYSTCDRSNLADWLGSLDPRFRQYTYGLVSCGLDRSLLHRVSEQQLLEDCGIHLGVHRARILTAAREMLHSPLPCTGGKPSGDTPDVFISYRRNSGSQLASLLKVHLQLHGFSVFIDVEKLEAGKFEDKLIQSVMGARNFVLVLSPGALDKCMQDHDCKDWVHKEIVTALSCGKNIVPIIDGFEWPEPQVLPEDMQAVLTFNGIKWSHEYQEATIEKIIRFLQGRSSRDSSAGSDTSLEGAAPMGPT

`COc1cc2c(cc1OC)-c1c(oc3c4c(ccc3c1=O)OC(C(C)C)C4)CO2` (configuration not stated): in [1], the inhibition is -6.79% (inactive). In experiment [2] (counts scaled to control wells, 1 = unselective), the red/green cell ratio (normalised) was 0.93 (inactive). For the same compound, the values for the normalised cell number in experiment [2] (setting [20]) and in experiment [2] (setting [21]) were 0.99 and 0.92, respectively.
With `COc1c2c(cc3c1OCO3)[C@]13C=C[C@H](OC)C[C@H]1N(C2)C[C@@H]3O`, the inhibition in experiment [1] is -2.74% (inactive).
As to `c1ccc2c3c([nH]c2c1)CNCC3`, the parasite load remaining in [3] was 59.9% (inactive). The compound also had a viability in [3] of 85.2%. In addition, the inhibition in [1] was -0.853% (inactive). Besides, the results for the fold change in experiment [4] (stronger effect = lower value) and in experiment [4] (setting [22]) were 0.984 (inactive) and 1.28, respectively. Besides, the results for the cell count in experiment [4] (setting [23]) and in experiment [4] (setting [24]) were 7470 and 7600, respectively. The z-score in [5] is -0.425 (inactive).
Take `C=CCN1CC[C@]23c4c5ccc(O)c4O[C@H]2C(=O)CC[C@@]3(O)[C@H]1C5`: in experiment [6], the fluorescence slope change is 64.1% (active). Moreover, in experiment [7], the survival was 31.3 (inactive). In addition, in experiment [1], the inhibition was -2.77% (inactive). The remaining activity in [8] is 107% (inactive). Also, the z-score in experiment [9] (MELAS cybrid survival, CellTiter-Glo 48 h, stronger effect = higher value) is 0.056 (inactive) and 0.0574 (inactive); in experiment [9] (Rieske KO mouse fibroblast survival, CellTiter-Glo 72 h), -0.112 and -0.417; in experiment [5], 0.98 (inactive) and -0.48 (inactive) and 0.575 (inactive). The remaining NAD in experiment [10] was 10 nM (inactive). Besides, the luciferase signal in [11] was 32 AU (inactive).
Consider `O=C1CC2OCC=C3CN4CCC56c7ccccc7N1C5C2C3CC46` (configuration not stated), for which the inhibition in experiment [1] was -2.71% (inactive).
Regarding `CC1(C)[C@H](O)CC(=O)[C@@]2(C)[C@@H]1CC(=O)[C@]1(C)[C@H]2CC[C@@]2(C)[C@H](c3ccoc3)OC(=O)[C@H]3O[C@]321`, the inhibition in experiment [1] is 8.09% (inactive).
In the case of `c1ccc2c(c1)cc1ccc3cccc4ccc2c1c34`, the inhibition in [1] is 5.92% (inactive). Moreover, in experiment [2], the red/green cell ratio (normalised) is 0.86 (inactive). In addition, the figures for the normalised cell number in [2] (setting [20]) and in [2] (setting [21]) were 1.22 and 1.05, respectively.
In the case of `CNC(=O)O/N=C/C(C)(C)SC`, in [1], the inhibition was -1.92% (inactive).
On the same count and under the same terms, for `COc1cc2c3cc1Oc1cc(ccc1O)C[C@@H]1c4c(cc(OC)c(O)c4Oc4ccc(cc4)C[C@H]3N(C)CC2)CCN1C` the value was -17.6% (inactive); for `CCCCN(CC)c1c([N+](=O)[O-])cc(C(F)(F)F)cc1[N+](=O)[O-]`, -9.8% (inactive).
As for `O=C(O)COc1ccc(Cl)cc1Cl`, in experiment [1], the inhibition was -20.1% (inactive). The red/green cell ratio (normalised) in experiment [2] was 1.22 (inactive). Besides, the normalised cell number stood at 0.89 in [2] (setting [20]) and 1.08 in [2] (setting [21]).
On to `CC[C@H]1CN2CC[C@H]1C[C@@H]2[C@@H](O)c1ccnc2ccc(OC)cc12`, for which, in [1], the inhibition is 5.31% (inactive). Further, the remaining NAD in [10] is 10 nM (inactive). The luciferase signal in [11] is 16 AU (inactive).
Turning to `Clc1ccc(COC(Cn2ccnc2)c2ccc(Cl)cc2Cl)c(Cl)c1` (configuration not stated), the inhibition in [12] was 16.3%; in [1], -24.1% (inactive). In [13], the score was -0.06. In experiment [14], this compound came in with a rescue above control of 0. Also, in experiment [15], the cytochrome c release ratio stood at 0.32. Besides, in [16], the inhibition of aggregation worked out at 80.3%. This compound also came in with a glutamate uptake change in [17] of 5.65%. This compound had an aggregation suppression score in experiment [18] of 0.00246. Also, the red/green cell ratio (normalised) in experiment [2] is 1.04 (inactive). Further, the normalised cell number in [2] (setting [20]) was determined as 0.94; in [2] (setting [21]), 0.97. Also, the activity remaining in experiment [19] was 98.2% (inactive). Besides, the remaining NAD in experiment [10] was 10 nM (inactive). Further, in [11], the luciferase signal is 48 AU (inactive). Also, the z-score in [5] is -1.52 (inactive) and -2.01 (inactive).
Consider `CN1[C@@H]2C[C@@H]3C[C@H]1[C@H](O)[C@H]2O3`, for which the inhibition in [1] was -5.75% (inactive).
For `COc1ccc2[nH]cc(CCN)c2c1`, the parasite load remaining in [3] was 58.9% (inactive). Besides, in experiment [3], the viability stood at 68.9%. In experiment [1], the inhibition was 0.367% (inactive). Moreover, in experiment [2], the red/green cell ratio (normalised) is 0.84 (inactive). In addition, the normalised cell number in [2] (setting [20]) came to 1.18; in experiment [2] (setting [21]) it was 0.99. The activity remaining in experiment [19] was 83.6% (inactive). Also, the remaining activity in experiment [8] is 109% (inactive). Also, the fold change is 1.03 (inactive) and 0.901 (inactive) in [4] (stronger effect = lower value); 1.64 and 1.2 in [4] (setting [22]). Besides, the cell count in experiment [4] (setting [23]) is 10600 and 8900; in experiment [4] (setting [24]), 10300 and 9880. Also, in [5], the z-score is 0.225 (inactive) and 0.515 (inactive).

A word on the inhibition: it is the change of the read-out against control, counted positive when it falls. The term viability denotes a read-out of living cells in per cent, often relative to untreated cells. By remaining activity is commonly meant the signal under treatment as a percentage of the control signal.
